Most compounds without a hit are left out; they make up all but 3.7% or so of the library.
esBAF inh: blocks esBAF chromatin remodeling in mouse ES cells | AID 602393 | 2% of 350,000 active | Bmi1-luciferase knock-in reporter, 24 h; 100% = twice the neutral-well signal | reporter increase, % at 12.5 µM; in the data active = activation above about 40%; inconclusive = no clear call, values can overlap the other calls;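 note: 0% = median of the plate's neutral control wells and 100% = double that signal; a rise in the Bmi1 reporter signal indicates esBAF inhibition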
MITF act: activators of MITF-driven TRPM1 promoter activity in SK-MEL-5 cells | SK-MEL-5 TRPM1-promoter luciferase, 24 h; % of positive control, neutral wells = 0 | activation, % at 12.5 µM | 0.75% of 300,000 active;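 active = mean activation of at least 80% with every replicate also reaching 80%; inconclusive = mean reaches 80% but some replicate falls short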;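 note: 0% = neutral control wells and 100% = parthenolide positive control wells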
Wnt bcat act: activators of Wnt/beta-catenin signaling; Wnt/beta-catenin reporter cell assay, activator, plate reader; AID 743398; activation, % at 9.35 µM; 1.2% of 300,000 active; in the data active = activation above about 30%, passing the limit was not always enough; inconclusive = no clear call, values can overlap the other calls;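 note: 0% = neutral control wells and 100% = positive control wells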
MLL AF4-AF9 inh: MLL-AF4/AF9 protein interaction inhibition; AlphaScreen, biotin-AF4 peptide binding to FLAG-AF9; inhibition, % at 10 µM; 0.47% of 350,000 active; AID 651704;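 active = every replicate reaching a set inhibition limit, whatever the replicate mean, cut at about 25% in these data; inconclusive = mean inhibition reaches that limit but some replicates miss it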;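 note: 0% = plate neutral control median and 100% = total signal loss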
Target sequence (P42568 whole entry, looked up): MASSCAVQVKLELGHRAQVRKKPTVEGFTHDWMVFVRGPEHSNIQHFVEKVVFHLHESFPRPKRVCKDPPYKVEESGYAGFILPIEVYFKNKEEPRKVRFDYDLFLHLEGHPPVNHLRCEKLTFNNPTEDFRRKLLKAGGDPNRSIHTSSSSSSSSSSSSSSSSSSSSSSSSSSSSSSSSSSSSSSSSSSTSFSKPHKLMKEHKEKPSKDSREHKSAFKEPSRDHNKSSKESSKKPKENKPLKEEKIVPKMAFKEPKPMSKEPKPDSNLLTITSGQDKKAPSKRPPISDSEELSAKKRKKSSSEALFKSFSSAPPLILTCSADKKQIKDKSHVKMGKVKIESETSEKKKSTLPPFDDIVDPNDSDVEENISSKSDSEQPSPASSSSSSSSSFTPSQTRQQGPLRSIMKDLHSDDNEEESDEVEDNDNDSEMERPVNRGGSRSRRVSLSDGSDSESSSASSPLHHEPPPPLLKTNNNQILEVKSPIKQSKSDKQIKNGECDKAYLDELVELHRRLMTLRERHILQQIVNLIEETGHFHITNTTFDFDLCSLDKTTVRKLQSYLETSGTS
Ecoli rRNA inh: inhibits bacterial ribosomal RNA function over humanized ribosomes; 1.6% of 350,000 active; GFP signal change (wild-type ribosome), % (concentration not given with the values); E. coli WT GFP vs humanized-ribosome RFP mutants, fluorescence, 24 h; active compounds read low; DMSO median 0, no signal -100;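 active = significant combined selectivity score with lowered wild-type GFP, culture density cut under 30%, mutant RFP and density less affected; inactive = any of these conditions unmet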
The depositor's hits bear a star; u = inconclusive; x = no result shown.

SMILES	esBAF inh	MITF act	Wnt bcat act	MLL AF4-AF9 inh	Ecoli rRNA inh
CCc1cccc2c(C(=O)COC(=O)c3ccccc3)c[nH]c12	x	73	-2	4	-12
O=C(Nc1ccc(N2CCCC2)cc1)c1cccc(F)c1	3	73	22	x	x
O=C(N/N=C/c1cccc(F)c1)c1cc(-c2ccco2)nc2ccccc12	79*	9	20	x	x
CC(C)NC(=O)Nc1ccc2c(c1)C(=O)N([C@@H](C)CO)C[C@H](C)[C@@H](CN(C)S(=O)(=O)c1ccc(Cl)cc1)OCCCC[C@@H](C)O2	0	x	x	4	-1
CC(OC(=O)c1ccc(-n2cnnn2)cc1)C(=O)Nc1ccccc1[N+](=O)[O-] (stereo not drawn)	7	-10	-2	6	-5
O=c1[nH]c(CSc2nc3ccccc3s2)nc2ccccc12	47*	30	28	-3	-2
O=C(NNC(=O)c1cc2ccccc2o1)c1ccc(F)cc1	20	23	4	-1	8
Cc1ccc(C2=NN(C(=S)Nc3ccccc3)C(c3ccco3)C2)cc1 (stereo not drawn)	80*	71	x	x	x
COc1cc([N+](=O)[O-])ccc1NC(=S)NNC(=O)c1ccc2c(c1)OCO2	x	-10	-1	-1	-17*
COC(=O)CC1SC(=O)NC1=Nc1ccccc1 (stereo not drawn)	x	-14	x	x	x
Cc1cccn2cc(-c3ccc(F)cc3)nc12	1	-2	55*	x	x
CCOc1ccccc1N(CC(=O)NCCOC)C(=O)CCC(=O)Nc1ccccn1	-4	-5	-4	0	6
CCC(=O)c1ccc(OCc2ccc(C#N)cc2)cc1	x	-4	8	-1	-3
COC(=O)c1cc(NC(=O)c2cc3ccccc3o2)cc(C(=O)OC)c1	-6	-7	1	-2	-23*
CC(=O)Nc1ccc(N2CCOCC2)c(S(=O)(=O)Nc2ccccc2Cl)c1	-1	x	x	1	1
CCCC(=O)Nc1nc2ccc(OCC)cc2s1	35	96*	41*	0	-6
C[C@@H]1CCCCO[C@@H](CN(C)Cc2ccc(C(=O)O)cc2)[C@H](C)CN([C@@H](C)CO)C(=O)c2cc(N(C)C)ccc2O1	-1	x	x	-5	2
COc1ccc(N2CCN(C(=O)c3ccc4c(c3)CC(c3ccccc3)OC4=O)CC2)cc1 (stereo not drawn)	14	-14	0	u	2
Cc1ccc(-c2cc(C(=O)N/N=C/c3c(C)nn(C)c3C)c3ccccc3n2)cc1C	48*	37	x	x	x
Cc1ccccc1OCC(=O)OCC(=O)Nc1ccc2c(c1)OCO2	-4	-3	1	0	0
Cn1nc(C(F)(F)F)c(-c2cccc(C(F)(F)F)c2)c1NC(=O)Nc1ccc(F)cc1	x	x	1	-1	-28*
O=C(C1CCCCC1)N1[C@@H](CO)[C@@H](c2ccccc2)C12CN(Cc1cccc(Cl)c1)C2	x	x	x	9	-57
COc1cccc(-c2nc(COc3ccc(Cl)cc3Cl)no2)c1	5	x	2	-10	7
S=C(Nc1ccc(CN2CCCCC2)cc1)Nc1cccc(Cl)c1Cl	-7	5	1	11	9
Cc1ccc(CN(C(=O)c2ccccc2C)C2CCS(=O)(=O)C2)o1 (stereo not drawn)	x	-4	-1	-7	11
SMILES	esBAF inh	MITF act	Wnt bcat act	MLL AF4-AF9 inh	Ecoli rRNA inh
COCCN(Cc1cc2cc3c(cc2nc1Cl)OCO3)C(=O)Nc1ccc(OC)cc1	x	-8	1	-4	17
COc1cccc(C(=O)/C=C/Nc2ccc(S(=O)(=O)Nc3nc(C)cc(C)n3)cc2)c1	x	1	0	1	-21*
Nc1cc(Cl)nc(N/N=C/c2c(O)ccc3ccccc23)n1	x	12	0	7	-20*
Cc1ccc2nc(SCC(=O)c3ccc(O)cc3O)[nH]c2c1	62*	54	41*	3	-23*
Cc1ccc(C(=O)CSc2nnnn2Cc2ccccc2)cc1C	-6	4	1	-8	-28*
CC(=O)c1sc2nc(C)c3c(c2c1N)CCCC3	x	x	9	-4	-33*
CCNc1nc(NCC)n2c(SCC(=O)Nc3cc(OC)ccc3OC)nnc2n1	-11	-6	0	-2	6
COc1ccc(C(=O)Nc2cc(OC)nc(OC)n2)cc1	24	92*	x	x	x
CCOc1ccc(NC(=O)c2ccc3c(c2)N(C)CCS3)cc1	72*	x	37*	-2	0
CC(C)[C@@H](CO)NC(=O)c1ccc2c3n(nc2c1)-c1ccc(Cl)cc1CO3	59*	89*	45*	x	-14
O=C(Nc1ccccc1F)c1ccc2sc([C@@H]3O[C@H](CO)[C@H](O)[C@H](O)[C@H]3O)nc2c1	28	x	18	-3	x
CCC(CC)C(=O)Nc1cccc(C(=O)Nc2ccc3c(c2)OCO3)c1	47*	74	16	14	-7
CO[C@H](CN(C)C(=O)c1ccc2c(c1)OCO2)[C@H](C)CN([C@@H](C)CO)S(=O)(=O)c1ccccc1	-5	x	x	-1	2
CCN(c1ccc(OC)cc1)S(=O)(=O)c1cc(-c2cc(C)no2)ccc1OC	4	14	-1	-5	-31*
Cn1c(=O)c2cn3c(c2n(C)c1=O)C(c1ccccc1)CC(c1ccccc1)=N3 (stereo not drawn)	77*	-21	-3	x	x
O=C(/C=C/c1ccccc1Cl)NCc1ccccc1	53*	39	-5	x	x
O=C(COc1ccc(-c2ccccc2)cc1)N/N=C/c1cccnc1	-5	5	-1	0	-4
O=S(=O)(Nc1nc2ccccc2nc1N1CCc2ccccc2C1)c1ccc(Br)cc1	x	34	x	x	x
C[C@H](CO)N1C[C@H](C)[C@@H](CN(C)C(=O)Nc2cccc3ccccc23)Oc2ccc(NC(=O)Nc3cccc4ccccc34)cc2CC1=O	x	x	x	1	0
NC(=O)C1CCN(C(=O)CN2C(=O)c3ccccc3S2(=O)=O)CC1	2	-5	x	x	x
CCOc1ccccc1C1C2=C(COC2=O)Nc2cc3c(cc21)OCO3 (stereo not drawn)	x	-51	-6	8	-24*
COC1C=CC(CNC(=O)c2cc3c(=O)n4cccc(C)c4nc3n2C)(OC)O1 (stereo not drawn)	x	8	-2	-2	4
Cc1ccc2c(c1)c1nc3ccccc3nc1n2CCN1CCOCC1	60*	x	x	x	x
CC(=O)N(/N=C1/C(=O)Nc2ccccc21)c1ccccc1	45*	33	15	2	16
COc1cccc(NC(=O)C2Cc3ccccc3CN2C(=O)c2ccco2)c1 (stereo not drawn)	57*	5	4	-4	6
CN(C)C(=S)N=Nc1[nH]c2ccccc2c1O	x	x	11	-3	6
COc1cc(-c2cc(-c3ccccc3)nc(SCC(=O)O)c2C#N)cc(OC)c1OC	-5	-1	0	-1	-29*
Cc1ccc(C(=O)NNS(=O)(=O)c2ccccc2[N+](=O)[O-])cc1	-1	-1	-1	x	x
O=c1c2ccccc2nc(/C=C/c2ccc(Br)cc2)n1CCO	x	x	3	2	19

Bioassay records from PubChem BioAssay.
